Measured values reported in the supplement of paper PMC10681739.
In all, about 4,100 sequences were measured (“arbitrary fluorescence units”: median about 780, highest 2% from about 22,000 on). Many of the other results were omitted from the sample, so the highest values are more common in it than they were.

These sequences were tested against T1, ETS1 (UniProt P14921) (assay: ETS1 binding intensity (PBM fluorescence), ETS1 alone (arbitrary fluorescence units); higher = stronger binding). Details: ETS1 concentration 1 nM; RUNX1 concentration 0 nM.
T1 sequence: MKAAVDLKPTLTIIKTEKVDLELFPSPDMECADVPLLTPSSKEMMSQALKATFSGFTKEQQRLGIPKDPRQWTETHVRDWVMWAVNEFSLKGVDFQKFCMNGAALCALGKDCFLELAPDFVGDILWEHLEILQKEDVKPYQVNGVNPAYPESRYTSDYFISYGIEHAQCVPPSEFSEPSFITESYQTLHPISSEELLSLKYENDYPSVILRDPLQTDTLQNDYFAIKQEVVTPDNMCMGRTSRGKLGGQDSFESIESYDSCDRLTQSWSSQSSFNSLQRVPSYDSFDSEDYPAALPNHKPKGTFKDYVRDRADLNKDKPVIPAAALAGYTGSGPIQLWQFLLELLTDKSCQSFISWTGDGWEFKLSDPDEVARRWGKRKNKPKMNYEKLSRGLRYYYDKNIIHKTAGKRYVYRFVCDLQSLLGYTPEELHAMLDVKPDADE
Method in brief: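 Full-length recombinant human ETS1 (1 nM, no RUNX1) was incubated, per standard PBM protocols, on double-stranded Agilent 4 × 180k arrays of 36-bp genomic probes whose RUNX1 partner site was mutated. Bound ETS1 was detected with anti-ETS1 antibody (Cell Signaling Technology 14069) and Alexa488-conjugated secondary antibody, then scanned on a GenePix 4400A. Binding level is spot fluorescence intensity, summarised over replicate spots (four printed per sequence) and not normalised.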

| Sequence | ETS1 binding intensity |
| --- | --- |
| GGAGGGGCTGGCCGGAAGTGAACCGAAGAGCACGCT | 16700 |
| ACCAAGTTTCGGGCAGGATCTTCCTGTAGTTTGCCT | 566 |
| CGGGACTTCCTGTCTTCCCTGTCGCGGAGCTCTGAA | 27000 |
| ACAGAGGTGCTACCCCAAGGACCGGAAGCAGAGACC | 3940 |
| CAGCCGACTTCCGGGGTGGGGCTTGCTGCCGCTGAG | 19300 |
| CCGAGCGCATTTTACGTGGTGCTGCATTTCCGGTAG | 3930 |
| TTGCATGTAGTTTAGGCTGTAGTTTCCTCCTGTAGT | 534 |
| CAGATTTCCGGCTTCTGAGGAGCTGCCCTACCCCAG | 38200 |
| AGGGGCAGAGCACAGCACCACCGGAAGTAGGGCTCA | 9450 |
| AGGCTCATTTCCTGTTTTCATGTAGTTTAGAGAAAA | 24300 |
| CCACCGTGCTGTAAACTGCACTTCCTCACTTAGCAC | 870 |
| CAGCATGAGGGTGCACACACCGCTTCCTTAGAGGTT | 757 |
| CACTTCCGGGTCGTCAGCTCAGTTCTGCTGTTTCTG | 26000 |
| TCTGTCGCACATCCGGTGTGAGCTTCGGGGCGGTGG | 22500 |
| GCCCACTTCCTGCCGTAAGAGAAATCCACTAACACA | 33800 |
| CGACGTCACTTCCGCTGGTTCAAGCACCGTGAGACT | 21400 |
| GTGAGCTTCCCGGCGCGCGGGGGGCGGTGCGCCTTC | 797 |
| GTCACTGTCGTATTTACTTTAGCTTCCTGTTCATCC | 1880 |
| GACCACTTCCTTTCTGTGTTTTGGGGTTTCACAACT | 11900 |
| TGGCCTCTTCGGCCCTGGCCTTGACTTCCTTTCCTC | 362 |
| AGCTTCCTGTTTGGCCTTGCTGATGTCACCCCATTA | 27600 |
| GGATTTTGGGGTAGCGAACCCCGGGGCCGGAAGCAG | 1080 |
| ACGCGCGCGGGGGAGGTGGCTTCTTCCGGCCGGGCC | 1860 |
| AGCGCTTCCTGGCTCCGGCCCCGCCCCTGCAGTCGG | 6440 |
| CCATTGGCGGGCGGCTTGAATGACGGAAGTGACGGC | 872 |
| AGGACCGGAAGTGCCCGAGGGCGGCCGGAGAACGGT | 45500 |
| CCCACTTCCTGTCCCTGCATGCTCTGGGGCAGGCAG | 31100 |

| Sequence | ETS1 binding intensity |
| --- | --- |
| GTCTTACTTCCTGTCCCCGCCCACCTCGACTGTCTT | 22700 |
| CCTGGGGGGCCGGAAGCCCCGCTTCGGCCCCAGCCC | 2820 |
| CCCACCTCGGCCCACGCCGAGCGTGGCGGAACAGCT | 385 |
| CTAGCAGCTTCCGAGGGGGCGGCGGCCGGAGCGAGT | 784 |
| TGGAAGAGCCCCACGACATGTGCTTCCTGCGTGCTG | 596 |
| TGTCATCCCGGAAACTGATAACAAGACCTCGAGTCA | 4740 |
| GTTGCAAAGGCGCCTACAACTACTTCCGCTTCTAGT | 4670 |
| GCAGAGAGGAAGTGTGGGGGTGGAGGAGGCCGAAGA | 1840 |
| GGCTCTGCCGTCCGCTGACAGGAAGACGCTGACGAC | 973 |
| CTTGGGGTCCCCTCGGGTGGTGGCAGGATGTAGGTA | 480 |
| CTCCTGGGCTTGTAGTTAGAACATCCTGCAGCAAAG | 1130 |
| GCACCACCGGAAGTAGGGCTCAACCTCCGCTCATTT | 24400 |
| CTTCCTTCCCTTCCTTCTGCTCCCTCCCAGAGCCGC | 852 |
| TAAAATTTCGGGAGGGGACTTGGTCCTTCCTGTTGC | 735 |
| TGGCTGTCACTTCCTGTCCCACTGTCGTTCCTGGGA | 20600 |
| CCGGTCGGGGCTGCAGCCGCTTCCGGAGCCGCGGGC | 3060 |
| CTAAAGGCAGGGACTACAAACACTTCCTGTTTGTGT | 7710 |
| GCCCTACCCAGCGGCGGCCGGACGCTTCGGCGCAGG | 435 |
| CTCCCCCAGCACATCCTCTGCCACTGCTGCCTTTCC | 1720 |
| TCCAGCGCCGCTGGGCCAACGAGAGCGCTTCCGGCC | 1740 |
| CGATTCCGGATTGGTCCAATTCCAGCGCCGAAGCCC | 673 |
| CTCCTGCTCACAGAAGCTCACTGTTTCCTGTCTAGC | 2690 |
| TACAGCTTCCTTCACCCCACTTGGGGCCTGGGTTAC | 1140 |
| TGGGGCCTTGTTATCACAGCACTTCCTGTTTGCTTT | 7990 |
| CGCCCCGGCAGCCGCCCACGTCCGGGGGCCAGGCCT | 802 |
| CTGACTTGTTGTAGTCTCTGCCACTTCCTGAGGTGT | 668 |
| CTCAGACCCTCAGTGAGGTCTGACGTCATTTCCTGC | 734 |

| Sequence | ETS1 binding intensity |
| --- | --- |
| CTGCAGCGGGGATCCTTGGGGCCCTTCCGGTCGGTG | 2190 |
| TTTAAGGTTCATGCTGTACTCAGAACATCCTGTTCT | 1150 |
| CAACTCCGGCGCCCTCAGGCCACTTCCGCCTATGTA | 4590 |
| TGGCGGGAGAACTTCCCCCTGTGCGCTCGCGACGTG | 775 |
| GGCCAAGAAATCCACTCAGAGGAAATCACAGGCCTG | 439 |
| CCAACAGCAGCGCTACTCCCGGCCGCTTCCGCCTGG | 748 |
| TTCAGGCGGCAAAGAACAGACCTGCAGGAGGAAATA | 404 |
| CTAGCCACCTCGGCCCCACCCTCTTCCGGCCTCAGC | 1820 |
| CATCTGTTGTCTCCTTGAAGTCACATCCCACAGGAG | 438 |
| AGCCGCCACTTCCTGTCTCTGAGGGTGCATGCTCTT | 36000 |
| GTGCAACTGCTGTAAAAATAGGAAGTGGGGGAGGAG | 861 |
| CCCCGTTACGCCCATCCGGCTCCCGAATAGGGCGTC | 2610 |
| GAAGTCACATCCTGTCTGTTGGGGCAGGGCACAGAG | 23500 |
| TTTCCACTTCCTGTTCTACTTGGGGCTACTGACTCA | 25500 |
| CAGTCTGGCCATGAGGTGCCACTTCCTCTCTGGTTT | 1550 |
| TTGGTGACCTCTTCCTGTCCGCTGGGGTGTTGTTAC | 3680 |
| AGCACCAGTGTTGTCTCTGCTTCCGGTCCTTATGGT | 7490 |
| GGTCACGTGTCCACGGGGACCGGAAGTGGCGCCCGG | 14400 |
| GGGGACCGGAAAGGGAGGGGTGGGCCGTAGGCGCCG | 4430 |
| CCTGCTGTGACTTCGGCTGTTTTCCTGGCCTGTGAG | 387 |
| CGGGACAGCGACGGGCCAGGTGACCGGAAGAGGCCG | 1770 |
| CCCGGAGGACGTCCGGCCTCTGTGAGCCGCCACCTT | 4500 |
| TTTCTTCCTGTTTGCATCACCCCAAATCCACTATCA | 16900 |
| ATTACATCCGGGCTCCGCGACACGCCCGAACCCCAA | 25300 |
| CGTTTCCTGTGGCTGCAGCTCTCCCCACGCACACAC | 23800 |
| GGTGACGTCAACGCGTTCACCAGCCCGGAAGTGCGC | 1230 |
